A selection: hits, their analogues and other compounds. The true share with any hit is near 6%.
VDR inh: inhibitors of human vitamin D receptor; P11473; VDR-SRC2-3 peptide fluorescence polarization, 2 h; Potency, µM, without a hit: max response, negative = inhibition, actives largely listed as inhibitors; 0.93% of 400,000 active; AID 504847
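After 23 nl compound addition and a short centrifugation, plates sat for 2 hours at ambient temperature; polarization of fluorescence then indicated loss of VDR binding to peptide SRC2-3.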
PLK1 PBD block: blocks phosphopeptide binding to human PLK1 polo-box domain; P53350; Plk1 PBD binding of FITC phosphopeptide, fluorescence polarization; Potency, µM, inactives show max response, negative = inhibition, usual class: inhibitors; 2.8% of 360,000 active; AID 720504; also: series mostly up to about 57 µM; nearly all actives have a fitted effect of over 65% in size
Target sequence (P53350 whole entry, looked up, the tested form may be a part): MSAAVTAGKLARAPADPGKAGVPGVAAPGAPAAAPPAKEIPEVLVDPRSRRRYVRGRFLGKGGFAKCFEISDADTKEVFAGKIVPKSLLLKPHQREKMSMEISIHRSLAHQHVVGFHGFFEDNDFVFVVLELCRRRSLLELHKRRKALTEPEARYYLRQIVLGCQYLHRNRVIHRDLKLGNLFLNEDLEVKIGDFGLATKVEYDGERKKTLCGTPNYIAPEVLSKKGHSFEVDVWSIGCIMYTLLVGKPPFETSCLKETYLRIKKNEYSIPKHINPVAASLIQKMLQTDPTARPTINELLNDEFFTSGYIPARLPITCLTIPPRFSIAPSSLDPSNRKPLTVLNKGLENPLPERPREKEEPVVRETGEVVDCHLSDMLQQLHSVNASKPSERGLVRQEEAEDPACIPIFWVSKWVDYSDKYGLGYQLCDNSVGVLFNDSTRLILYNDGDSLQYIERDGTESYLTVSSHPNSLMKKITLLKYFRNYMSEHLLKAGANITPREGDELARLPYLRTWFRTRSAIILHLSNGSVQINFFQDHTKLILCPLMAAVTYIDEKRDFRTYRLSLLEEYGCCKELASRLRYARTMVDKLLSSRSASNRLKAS
Sfp PPTase inh: blocks B. subtilis Sfp PPTase activity | Biochemical Sfp PPTase activity, qHTS | Potency, µM, without a hit: largest response in the series, negative = inhibition, usual class: inhibitors | 3.5% of 310,000 active | AID 1490;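 also: the enzyme is Sfp with the accession as filed and its product quenches rhodamine fluorescence; 0% = enzyme reaction without inhibitor and -100% = no enzyme wells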
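Step 1, compound plus 15 nM Sfp-PPTase, 15 min, room temperature. Step 2, add rhodamine-CoA (5 uM) and BHQ-2-YbbR (12.5 uM). Step 3, read 525/598 nm fluorescence at 0 and 30 min.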
Tau ThT inhib: inhibitors of human tau fibril formation, thioflavin T binding | P10636 | recombinant tau K18 P301L, heparin-induced fibrillization, ThT fluorescence | Potency, µM (top dose mostly 57.4 µM), inactives show at the top dose activity, negative = inhibition, most hits filed as inhibitors | 2.1% of 270,000 active; also: nearly all actives have a fitted effect of over 55% in size
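Tau K18 P301L fragment (15 uM unlabeled plus 0.24 uM Alexa 594-labeled) in 100 mM sodium acetate pH 7 with compound, fibrillization induced by 20 uM heparin for 6 hr at 37 C. Thioflavin T (30 uM) added, fluorescence read after 1 hr (ex 450, em 510 nm).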
Tau fluor cs: counter-screen for tau fibril formation inhibitors; tau K18 P301L (four-repeat tau fragment) Alexa594 fluorescence, heparin fibrillization; Potency, µM (highest dose often 57.7 µM), inactives show at the highest dose activity change, negative = decrease; 0.93% of 280,000 active; AID 1463; also: nearly all actives have a fitted effect of over 55% in size
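Human K18 P301L tau (15 uM unlabeled plus 0.24 uM Alexa 594-labeled, final) in 100 mM sodium acetate pH 7 was mixed with compound and 20 uM heparin and incubated 6 hr at 37 C.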
Tau FP inhib: blocks human tau fibril formation measured by polarization; P10636; K18 P301L tau heparin fibrillization, Alexa594 FP, 6 h; Potency, µM (series often up to 57.7 µM), without a hit: top-dose activity, negative = inhibition, usual class: inhibitors; 0.39% of 280,000 active; AID 1468; also: nearly all actives have a fitted effect of over 55% in size
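Read-out: fluorescence polarization of Alexa 594-labeled tau (0.24 uM), 555 nm excitation, 632 nm emission. Mixtures held 15 uM unlabeled K18 P301L, compound and 20 uM heparin, pH 7 acetate buffer, incubated 6 hr at 37 C.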
TbPYK inh: Trypanosoma brucei pyruvate kinase inhibition, cherry-pick confirmation. shares compounds with PLK1 PBD block. recombinant TbPYK, Kinase-Glo ATP luminescence. Potency, µM (series often up to 76.9 µM), for the others: at the top dose activity change, negative = inhibition, most hits filed as inhibitors. 67% of 890 active; also: nearly all actives have a fitted effect of over 70% in size
TbPYK ADP-Glo: orthogonal confirmation of Trypanosoma brucei pyruvate kinase inhibitors. shares compounds with PLK1 PBD block. recombinant TbPYK, ADP-Glo luminescence, 60 min. Potency, µM (highest dose often 76.9 µM), inactives show top-dose activity change, negative = inhibition, actives largely listed as inhibitors. 62% of 890 active. AID 720584; also: nearly all actives have a fitted effect of over 75% in size
An asterisk follows results filed as active; [ ] = another dose, or the depositor's remark. Calls follow the shape of the dose curve; as a rule, active = well fitted curve in the direction sought with a large enough effect; inconclusive = small, poorly fitted or top-dose-only effect, or another doubt; inactive = no such curve, though single readings can be large; an effect the other way counts as inactive or inconclusive. Unless noted, % is scaled to controls: 0 for no effect and ±100 for the full control effect; potency is read from the fitted curve at half-maximal effect.

Results for O=C1C=CC(=O)C(C2=C3C(=O)N(CCc4ccccc4)CC(=O)N3CCC2)=C1 ?
VDR inh: 32µM*; PLK1 PBD block: inconclusive; Sfp PPTase inh: 1µM*; Tau ThT inhib: 16µM*; Tau fluor cs: inconclusive; Tau FP inhib: inconclusive; TbPYK inh: 0.56µM*; TbPYK ADP-Glo: 0.89µM*

How did O=C(CCSCCC(=O)NCc1ccco1)NCc1ccco1 do in these assays?
VDR inh: inconclusive; PLK1 PBD block: 21µM*; Sfp PPTase inh: 16µM*; Tau ThT inhib: 14µM*; Tau fluor cs: -21%; Tau FP inhib: inconclusive; TbPYK inh: inconclusive; TbPYK ADP-Glo: inconclusive

Results for O=C(CCC1N=C2c3ccccc3N=C(SCc3ccc(Cl)cc3)N2C1=O)N1CCN(c2ccccc2)CC1 (stereo not given) ?
VDR inh: -8%; Tau ThT inhib: inconclusive; Tau fluor cs: -10%; Tau FP inhib: -6%

What do the screens show for `CC(=O)N1c2ccc(S(=O)(=O)N3CCCC(C(=O)N4CCCC(C)C4)C3)cc2CC1C` (stereo not given)?
VDR inh: 0%; PLK1 PBD block: -17%; Sfp PPTase inh: 7%

How did CCOC(=O)c1cc(C#N)c(SCC(=O)Nc2ccc(C(C)=O)cc2)[nH]c1=O do in these assays?
VDR inh: -13%; PLK1 PBD block: -13%; Sfp PPTase inh: -2%; Tau ThT inhib: inconclusive; Tau fluor cs: -19%; Tau FP inhib: -7%

How did C=CCOC(=O)C1=C(C)NC(SCC(=O)OCC)=C(C#N)C1c1ccc(O)c(OC)c1 (stereo not given) do in these assays?
VDR inh: -18%; PLK1 PBD block: -20%; Sfp PPTase inh: -16%; Tau ThT inhib: inconclusive; Tau fluor cs: -27%; Tau FP inhib: 2%

Results for CCN(CC)c1ccc2nc3ccc(N)cc3[n+](-c3ccccc3)c2c1 ?
VDR inh: inconclusive; PLK1 PBD block: -27%; TbPYK inh: inconclusive; TbPYK ADP-Glo: 8%

How did Cc1ccc(S(=O)(=O)NNC(=O)C2CCN(S(=O)(=O)c3ccc(C)cc3)CC2)cc1 do in these assays?
VDR inh: -1%; PLK1 PBD block: -7%; Sfp PPTase inh: 16%; Tau ThT inhib: -8%; Tau fluor cs: -7%; Tau FP inhib: -1%; TbPYK inh: 4%; TbPYK ADP-Glo: -3%

What do the screens show for `Cc1ccc(S(=O)(=O)CS(=O)(=O)c2ccc(C)cc2)cc1`?
VDR inh: -18%; PLK1 PBD block: -2%

Results for Cc1ccc(S(=O)(=O)N(CCc2ccccc2)CC(=O)Nc2cc(C)ccc2C)cc1 ?
VDR inh: 6%; Tau ThT inhib: 5%; Tau fluor cs: -4%; Tau FP inhib: 1%

Results for CN(C)c1ccc(/C=C/c2ccc3c4ccccc4ccc3[n+]2-c2ccccc2)cc1 ?
VDR inh: 46%; PLK1 PBD block: -15%; Sfp PPTase inh: 14µM*; Tau ThT inhib: 2µM*; Tau fluor cs: 0.79µM*[fluorescent]; Tau FP inhib: inconclusive; TbPYK inh: 32µM*; TbPYK ADP-Glo: 7%

What do the screens show for `Cc1sc(N/N=C/c2cccnc2)nc1-c1ccccc1`?
VDR inh: -7%; PLK1 PBD block: -10%; Sfp PPTase inh: -99%; Tau ThT inhib: inconclusive; Tau fluor cs: inconclusive; Tau FP inhib: -2%

How did NNc1nc(-c2ccccc2Cl)nc2ccccc12 do in these assays?
VDR inh: -16%; PLK1 PBD block: -4%; Sfp PPTase inh: inconclusive

Results for Oc1ccc(N2CCN(C(c3cccs3)c3nnnn3CCc3ccccc3)CC2)cc1 (stereo not given) ?
VDR inh: 1%; PLK1 PBD block: -5%; Sfp PPTase inh: 50µM*; Tau ThT inhib: inconclusive; Tau fluor cs: inconclusive; Tau FP inhib: 0%; TbPYK inh: 4.5µM*; TbPYK ADP-Glo: 22µM*

High-throughput results from PubChem BioAssay.
